WRN helicase inh = WRN helicase (human) inhibition; Q14191; WRN helicase unwinding, fluorescent forked duplex, kinetic; Potency, µM (highest dose often 114 µM), inactives show at the top dose activity change, negative = inhibition, actives largely listed as inhibitors; actives 0.46% (n = 360,000); AID 651768; note: % is set by controls: 0 for no effect and ±100 for the full control effect; nearly all actives have a fitted effect of over 55% in size
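Kinetic red-fluorescence monitoring (525/598 nm) tracks WRN helicase activity after 100 nM fluorophore-quencher forked duplex and 2 mM ATP are added to 20 nM enzyme pretreated 15 min at room temperature with compound.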
POLI inh = blocks human DNA polymerase iota activity; Q9UNA4; Pol iota fluorescent replication assay, 10 min; Potency, µM (top dose mostly 115 µM), for the others: at the highest dose activity, negative = inhibition, hits mostly inhibitors; actives 1% (n = 390,000); AID 588590
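Fluorescent replication assay read twice, at 0 min and 10 min after adding 50 nM (final) substrate. Enzyme (10 nM) and compounds were first incubated 15 min at room temperature; enzyme-free buffer wells were negative controls.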
POLB inh = blocks human DNA polymerase beta activity; P06746; AID 485314; Potency, µM (doses to about 114 µM), inactives show at the top dose activity change, negative = inhibition, most hits filed as inhibitors; actives 1.3% (n = 340,000); Pol beta primer extension/strand displacement, fluorescence kinetic; note: % is set by controls: 0 for no effect and ±100 for the full control effect
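Values derive from four-parameter Hill fits of normalized kinetic data: reads at 0 and 10 min following addition of 50 nM substrate to 10 nM Pol beta preincubated 15 min with compound.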
Pol eta inh-1 = inhibitors of human DNA polymerase eta; recombinant Pol eta, fluorescent DNA replication assay; Potency, µM (highest dose often 114 µM), without a hit: at the highest dose activity change, negative = inhibition, most hits filed as inhibitors; actives 1.2% (n = 390,000); AID 588591; note: % is set by controls: 0 for no effect and ±100 for the full control effect
Target sequence (Q9Y253 whole entry, looked up): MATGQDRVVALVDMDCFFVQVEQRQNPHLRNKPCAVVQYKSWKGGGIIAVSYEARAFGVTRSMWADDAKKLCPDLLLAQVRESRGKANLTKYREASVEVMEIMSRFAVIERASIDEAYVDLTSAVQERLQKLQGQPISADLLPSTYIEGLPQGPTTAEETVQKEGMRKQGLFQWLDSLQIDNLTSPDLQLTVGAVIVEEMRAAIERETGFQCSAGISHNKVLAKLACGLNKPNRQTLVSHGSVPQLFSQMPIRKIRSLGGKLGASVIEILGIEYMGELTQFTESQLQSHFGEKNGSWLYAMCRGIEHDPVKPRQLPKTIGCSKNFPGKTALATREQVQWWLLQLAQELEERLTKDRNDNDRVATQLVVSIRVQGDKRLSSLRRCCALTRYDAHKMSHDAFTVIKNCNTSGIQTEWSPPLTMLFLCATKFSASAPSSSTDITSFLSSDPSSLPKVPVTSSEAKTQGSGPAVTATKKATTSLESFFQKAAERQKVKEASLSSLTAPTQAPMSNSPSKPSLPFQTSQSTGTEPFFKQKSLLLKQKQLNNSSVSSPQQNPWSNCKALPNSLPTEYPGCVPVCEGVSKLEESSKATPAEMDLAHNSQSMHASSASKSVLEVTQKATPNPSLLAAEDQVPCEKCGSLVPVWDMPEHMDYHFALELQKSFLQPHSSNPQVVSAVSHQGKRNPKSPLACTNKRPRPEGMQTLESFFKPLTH
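Pol eta (10 nM) was preincubated with compounds for 15 min at room temperature, after which fluorescent replication substrate (50 nM final) was added to start the reaction. Fluorescence was read kinetically at 0 and 10 min.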
FEN1 inhibitor = blocks human flap endonuclease 1 | P39748 | Recombinant FEN1 flap cleavage, fluorescence, 15 min | Potency, µM (titrated, usually from 114 µM), for the others: at the top dose activity change, negative = inhibition, usual class: inhibitors | actives 0.35% (n = 390,000) | AID 588795; note: % is set by controls: 0 for no effect and ±100 for the full control effect; nearly all actives have a fitted effect of over 65% in size
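With each library titrated from low to high concentration, compounds met 10 nM FEN1 for 15 min at room temperature before 50 nM substrate was added; readings at 0 and 15 min fed four-parameter Hill curve fits.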
Pol kappa inh-1 = DNA polymerase kappa (human) inhibition; actives 0.53% (n = 400,000); Q9UBT6; Potency, µM (doses to about 107 µM), for the others: top-dose activity, negative = inhibition, hits mostly inhibitors; purified Pol kappa, fluorescent DNA synthesis assay, 10 min; note: % is set by controls: 0 for no effect and ±100 for the full control effect
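10 nM Pol kappa preincubated 15 min at room temperature with compounds, then reaction started with substrate at 50 nM final. Fluorescence read kinetically at 0 and 10 min; buffer-only wells served as negative control.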
Pol kappa inh-2 = confirmation of human DNA polymerase kappa inhibitors. shares compounds with Pol eta inh-1. purified Pol-kappa, fluorescent strand-displacement substrate. Potency, µM, actives largely listed as inhibitors. actives 76% (n = 920)
Pol eta inh-2 = confirmation of human DNA polymerase eta inhibitors | actives 64% (n = 2,600) | Potency, µM, hits mostly inhibitors | AID 720502 | Pol eta primer extension, TAMRA/BHQ fluorescence, 10 min | shares compounds with Pol eta inh-1
* marks the source's active call; other numbers are inactive results; [ ] = dose if it differs, or a comment. Hits are enriched below; roughly 2.4% of the tested compounds scored in any of these assays. Calls come from the whole dose curve; as a rule, active = well fitted curve in the direction sought with a large enough effect; inconclusive = small, poorly fitted or top-dose-only effect, or another doubt; inactive = no such curve, though single readings can be large; an effect the other way counts as inactive or inconclusive. Potency is the fitted concentration of half-maximal effect.

COc1cccc(NS(=O)(=O)c2ccc3[nH]cc(C(=O)N(C)C4CCCCC4)c(=O)c3c2)c1 was read as POLI inh inconclusive, POLB inh -12%, Pol eta inh-1 56µM*, FEN1 inhibitor 4%, Pol kappa inh-1 -6%[60.1 µM], Pol kappa inh-2 inconclusive and Pol eta inh-2 inconclusive.
`Cc1cn2c(=O)cc(COC(=O)c3cccc(NC(=O)COc4ccccc4)c3)nc2s1` gave POLI inh 6%, POLB inh 1%, Pol eta inh-1 -4%, FEN1 inhibitor 14% and Pol kappa inh-1 -8%[60.1 µM].
For O=c1c2ccccc2[nH]c2ccc(O)cc12 the results were WRN helicase inh 50µM*, POLI inh inconclusive, POLB inh 18µM*, Pol eta inh-1 18µM*, FEN1 inhibitor inconclusive, Pol kappa inh-1 79µM* and Pol eta inh-2 54*.
Screening O=C(O)CN1C(=O)/C(=C\c2cc(Br)ccc2OCc2ccc(F)cc2)SC1=S returned WRN helicase inh inconclusive, POLI inh 40µM*, POLB inh 40µM*, Pol eta inh-1 40µM*, FEN1 inhibitor inconclusive, Pol kappa inh-1 -69% and Pol eta inh-2 inconclusive.
Screening Cc1cc(Cn2cnc3c(cnn3C(C)(C)C)c2=O)ccc1F returned POLI inh -5%, FEN1 inhibitor -12% and Pol kappa inh-1 1%.
`C=CCOc1ccc(C(c2c(C(=O)O)[nH]c3ccccc23)c2c(C(=O)O)[nH]c3ccccc23)cc1` gave WRN helicase inh inconclusive, POLI inh 18µM*, POLB inh 20µM*, Pol eta inh-1 32µM*, FEN1 inhibitor -4%, Pol kappa inh-1 79µM*, Pol kappa inh-2 inconclusive and Pol eta inh-2 inconclusive.
O=C(CCc1nnc2ccc(NCc3ccco3)nn12)Nc1ccccn1 was read as WRN helicase inh -3%[11.6 µM], POLI inh 20%, POLB inh inconclusive, Pol eta inh-1 28µM*, FEN1 inhibitor 7%, Pol kappa inh-1 5% and Pol eta inh-2 inconclusive.
For O=C(Nc1ccccc1)c1ccc(N2CCN(c3ccccc3)CC2)c(S(=O)(=O)N2CCOCC2)c1 the results were WRN helicase inh -3%, POLI inh 14%, POLB inh -11%, Pol eta inh-1 -2%, FEN1 inhibitor -8% and Pol kappa inh-1 -12%.
Screening COCCn1c(SCC(=O)NC2CCCC2)nc2cccnc21 returned WRN helicase inh 2%, POLI inh 10%, POLB inh -11%, Pol eta inh-1 -8%, FEN1 inhibitor 4% and Pol kappa inh-1 13%.
CC(Sc1ccsc1[N+](=O)[O-])C(=O)N1CCN(c2ccccn2)CC1 (stereo unspecified) was read as WRN helicase inh -13%[11.6 µM], POLI inh inconclusive, POLB inh -1%, Pol eta inh-1 35µM*, FEN1 inhibitor 10%, Pol kappa inh-1 inconclusive and Pol eta inh-2 76*.
For Cc1ccccc1C(=O)Nc1cccc(C(=O)Nc2ccccc2C(=O)O)c1 the results were WRN helicase inh -12%, POLI inh -24%, POLB inh 2%, Pol eta inh-1 -7%, FEN1 inhibitor -1% and Pol kappa inh-1 -2%.
`Cc1nc(SCC(=O)O)c(C#N)c2c1CCCC2` gave WRN helicase inh 45µM*, POLI inh 25µM*, POLB inh 8.9µM*, Pol eta inh-1 7.9µM*, FEN1 inhibitor -6%, Pol kappa inh-1 inconclusive and Pol eta inh-2 24*.
Clc1ccccc1-c1nccc(NCc2ccccc2)n1 was read as Pol kappa inh-1 1%[60.1 µM].
Screening CCOC(=O)c1cc(-c2ccc(C)cc2)n(CCC(=O)Nc2nc3c(C)cccc3s2)c1C returned POLI inh 5%, POLB inh -16%, Pol eta inh-1 -26%, FEN1 inhibitor -16% and Pol kappa inh-1 -5%.
`COc1ccc(CNc2nc(NCc3ccc(OC)cc3)c3ncn(C4CCCCC4)c3n2)cc1` gave Pol kappa inh-1 7%[60.1 µM].
Cc1ccc(/C=N/n2c(C)cc(C)c(C#N)c2=O)o1 was read as WRN helicase inh -3%, POLI inh 2%, POLB inh -1%, Pol eta inh-1 -16%, FEN1 inhibitor -2% and Pol kappa inh-1 -1%.
CS(=O)(=O)N1Cc2ccccc2CC1C(=O)OCC(=O)NCc1ccccc1 (stereo unspecified) was read as WRN helicase inh inconclusive, POLI inh 79µM*, Pol eta inh-1 16µM*, FEN1 inhibitor -8%, Pol kappa inh-1 inconclusive and Pol eta inh-2 inconclusive.
CN(C)C(=O)NC1CCCCCCC1 was read as Pol kappa inh-1 12%[60.1 µM].
`OC(CN1C=CCc2ccccc21)c1ccc(Cl)cc1Cl` (stereo unspecified) gave POLI inh -13%, FEN1 inhibitor -4% and Pol kappa inh-1 4%.
`CC(/C=C/c1ccco1)=N/NC(=O)Cc1cccs1` gave WRN helicase inh inconclusive, POLI inh 32µM*, POLB inh 22µM*, Pol eta inh-1 18µM*, FEN1 inhibitor -13%, Pol kappa inh-1 inconclusive and Pol eta inh-2 inconclusive.

Assay outcomes: PubChem BioAssay, National Center for Advancing Translational Sciences (NCATS)
